Compounds without any hit were thinned out: in the full panel of roughly 83,000, 20% have a hit.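 Step 1: grow cells in 96-well plates. Step 2: add test compound at a single concentration. Step 3: incubate 48 h. Step 4: record percent growth.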 A number with no mark means an inactive call. Active and inactive are the calls of the source. How the source made its calls: active means growth percent below 10; inactive means the rest.
Tests used:
Test in all cases: NCI-60 one-dose screen, 48 h (100 = growth as untreated, 0 = no growth, -100 = all killed)
Conditions in all cases: 10 µM unless noted
K-562 leukemia = tested on: K-562 leukemia
MALME-3M melanoma = tested on: MALME-3M melanoma
MDA-MB-231 breast = tested on: MDA-MB-231 breast
RXF 393 renal = tested on: RXF 393 renal
SF-268 CNS = tested on: SF-268 CNS
SF-295 CNS = tested on: SF-295 CNS
SF-539 CNS = tested on: SF-539 CNS
UACC-257 melanoma = tested on: UACC-257 melanoma
M14 melanoma = tested on: M14 melanoma
HCT-15 colon = tested on: HCT-15 colon
HT29 colon = tested on: HT29 colon
SNB-75 CNS = tested on: SNB-75 CNS
SNB-19 CNS = tested on: SNB-19 CNS
U251 CNS = tested on: U251 CNS
PC-3 prostate = tested on: PC-3 prostate
SK-MEL-5 melanoma = tested on: SK-MEL-5 melanoma
UACC-62 melanoma = tested on: UACC-62 melanoma
LOX IMVI melanoma = tested on: LOX IMVI melanoma
SK-MEL-28 melanoma = tested on: SK-MEL-28 melanoma
SK-MEL-2 melanoma = tested on: SK-MEL-2 melanoma

Row | SMILES | growth (K-562 leukemia) | growth (MALME-3M melanoma) | growth (MDA-MB-231 breast) | growth (RXF 393 renal) | growth (SF-268 CNS) | growth (SF-295 CNS) | growth (SF-539 CNS) | growth (UACC-257 melanoma) | growth (M14 melanoma) | growth (HCT-15 colon) | growth (HT29 colon) | growth (SNB-75 CNS) | growth (SNB-19 CNS) | growth (U251 CNS) | growth (PC-3 prostate) | growth (SK-MEL-5 melanoma) | growth (UACC-62 melanoma) | growth (LOX IMVI melanoma) | growth (SK-MEL-28 melanoma) | growth (SK-MEL-2 melanoma)
1 | CC(=O)Oc1ccccc1C(=O)Nc1ccc(C(=O)/C=C/c2cccs2)cc1 | 101% | 104% | 113% | 126% | 107% | 99.1% | 107% | 113% | 107% | 96.7% | 110% | 113% | 101% | 99.4% | 103% | 101% | 98.3% | 100% | 106% | 122%
2 | Fc1ccc(-c2nc(C(Cl)Cl)nc3cc(-c4ccccc4)nn23)cc1 | 11.4% | -15% (active) | 11.8% | -70.1% (active) | 24% | 6.38% (active) | 32.8% | 1.45% (active) | -40.7% (active) | 4.01% (active) | -9.69% (active) | -14.7% (active) | 3.82% (active) | -53.6% (active) | 31% | 57% | 40.6% | 32.4% | -13.8% (active) | 115%
3 | CCN1CCN(/C(=N\c2sc(-c3ccccc3)nc2-c2ccccc2)c2ccccc2)CC1 | 32.8% | 108% | 79.9% | 72.1% | 89.2% | 111% | 87.8% | 80.4% | 81.1% | 38.1% | 32.6% | 89.1% | 84.8% | 67.4% | 65.8% | 93.4% | 55.3% | 80.1% | 80.6% | 102%
4 | COc1ccc(N/N=C/c2c(-c3ccc(S(C)(=O)=O)cc3)nc3ccccn23)cc1 | 8.66% (active) | 75.1% | 38.7% | 79.3% | 55.7% | 6.91% (active) | 55.4% | 70.6% | 18.4% | 19.3% | 64.4% | 62.6% | 78.6% | 69.4% | 29.1% | 59.5% | 10.8% | 16.6% | 51.5% | 53.8%
5 | COc1ccc(COc2ccc(/C=C3/C(=O)Nc4cc(Cl)ccc43)cc2)cc1 | 113% | 86.6% | 91.2% | 105% | 99.5% | 101% | 85.8% | 106% | 97.7% | 104% | 107% | 83.8% | 100% | 96.8% | 86.1% | 96.7% | 88.6% | 94.8% | 98.7% | 114%
6 | c1ccc2c(NCCCN3CCOCC3)c3oc4ccccc4c3nc2c1 | 2.74% (active) | -25.9% (active) | -27.9% (active) | -76.2% (active) | -3.87% (active) | -17.6% (active) | -29.5% (active) | -7.26% (active) | -32% (active) | 0.78% (active) | -48.2% (active) | -4.26% (active) | 5.03% (active) | -2.33% (active) | 7.6% (active) | -90.4% (active) | -52.1% (active) | -38.6% (active) | -46.9% (active) | -75.4% (active)
7 | CS(=O)(=O)Nc1ccc(-c2nn(-c3ccc(S(C)(=O)=O)cc3)cc2/C=C/C(=O)c2ccc(NC(=O)CO[N+](=O)[O-])cc2)cc1 | 102% | 107% | 93.4% | 95% | 108% | 97.2% | 101% | 103% | 111% | 99.6% | 104% | 108% | 100% | 101% | 98.2% | 100% | 100% | 93.2% | 104% | 97.3%
8 | COc1ccc(/C=N/Nc2ccnc3cc(Cl)ccc23)cc1Cl | -52.8% (active) | -78.5% (active) | -71.3% (active) | -58% (active) | -64.7% (active) | -53.1% (active) | -90.4% (active) | -84.4% (active) | -84.5% (active) | -20.4% (active) | -55.3% (active) | -88.5% (active) | -79.2% (active) | -90.7% (active) | -24.9% (active) | -93.5% (active) | -86.4% (active) | -35.5% (active) | -92.4% (active) | -88% (active)
9 | O=C1c2c(c3c4cccnc4[nH]c3c3ccc4ccccc4c23)C(=O)N1CCO | 51.4% | 114% | 78.8% | 101% | 78.4% | 50.9% | 78.7% | 92.7% | 86.1% | 72.1% | 75.6% | 118% | 69.9% | 51.4% | 70.1% | 81.4% | 46.5% | 51.7% | 102% | 138%
10 | Nc1c(C(=O)Nc2ccc(Cl)cc2)sc2nc(-c3cnccn3)cc(-c3cccs3)c12 | 40.5% | 91.2% | 72.9% | 61.5% | 47.2% | 59% | 12.2% | 81.5% | 89.2% | 62.5% | -10.3% (active) | 14.2% | 49.1% | 17.9% | 54.3% | 76.5% | 69.5% | -16.8% (active) | 64.8% | 85.4%
11 | Fc1ccc(-c2cc3nc(C(Cl)Cl)nc(-c4ccc(Cl)cc4)n3n2)cc1 | 24.3% | 37.4% | 7.4% (active) | -55.5% (active) | 26.2% | 9.78% (active) | 21% | 39.1% | 22.3% | 12.1% | -35% (active) | -2% (active) | 6.37% (active) | -58.1% (active) | 22.8% | 76.9% | 53.1% | 70.9% | 11.6% | 89.4%
12 | N#Cc1nc(-c2ccccc2)oc1N1CCC(CO)C1 (stereo not given) | 114% | 94.3% | 101% | 100% | 97.7% | 105% | 93.9% | 105% | 106% | 104% | 107% | 89% | 93.3% | 105% | 107% | 106% | 89.4% | 88.2% | 103% | 127%
13 | Cc1nc(-c2cc3ccccc3oc2=O)ccc1C(=O)/C=C/c1ccc(Cl)c(Cl)c1 | 103% | 96.9% | 95.5% | 119% | 99.8% | 95.7% | 92.5% | 120% | 107% | 107% | 114% | 95.2% | 98.5% | 99.4% | 101% | 105% | 100% | 86.9% | 106% | 134%

Source: PubChem BioAssay (NCI)
